Screening data: PubChem BioAssay, National Center for Advancing Translational Sciences (NCATS)
Shown are actives, neighbours in structure and some others; about 2.2% of the full set was active somewhere.
IL-2 act: activators of IL-2; IL-2 activation reporter assay, cell-based qHTS; stimulated with anti-CD3/CD4/CD28 beads; in transgenic mouse T cells; activation, % (series mostly up to about 46 µM); 360,000 compounds, 0.065% hits; in the data active = activation above about 50%; inconclusive = mostly about 30% to 49%; note: 0% is about no effect
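Unstimulated transgenic mouse T cells preincubated 60 min with compound, then stimulated with anti-CD3/anti-CD4-coated beads plus anti-CD28 for 18 h at 37 degrees C. IL-2 response read as EGFP and DsRed fluorescence by plate cytometry.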
Giardia kill: Giardia lamblia killing. Giardia lamblia trophozoite viability. activity change, % at 7.66 µM, hits read low. 340,000 compounds, 0.15% hits; in the data active = activity change below about -80%; inconclusive = between about -30% and that limit;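 note: parasites exposed to compound for two days anaerobically before the ATP read; % is set by controls: 0 for no effect and ±100 for the full control effect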
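Trophozoites 100 cells/well + cpd; 48 hrs, 37 deg C, anaerobic. ATPLite 1-Step added, 15-30 min RT, luminescence read (ATP-based viability).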
BRCA1 expr up: BRCA1 expression activation. MCF7-BRCA1-FFLuc reporter, luminescence, 48 h; response scale: scaled: vehicle 0%, 10 µM genistein 100%. Potency, µM (series often up to 46.1 µM), inactives show at the highest dose activation, actives largely listed as activators. 380,000 compounds, 1.1% hits; note: potency is the fitted concentration of half-maximal effect; nearly all actives have a fitted effect of over 80% in size
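Reporter cells (MCF7, BRCA1 promoter-firefly luciferase) received library compounds across a concentration series for 48 h. End-point luminescence was measured and concentration-effect curves derived after normalization.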
rTrxR1 inhibitor: rat TrxR1 inhibition; Potency, µM (doses to about 114 µM), for the others: at the top dose activity change, negative = inhibition, hits mostly inhibitors; O89049; recombinant rTrxR1, NADPH fluorescence consumption, selenite substrate; AID 588453; 390,000 compounds, 1% hits; note: potency is the fitted concentration of half-maximal effect; % is set by controls: 0 for no effect and ±100 for the full control effect; nearly all actives have a fitted effect of over 65% in size
Target sequence (O89049 whole entry, looked up): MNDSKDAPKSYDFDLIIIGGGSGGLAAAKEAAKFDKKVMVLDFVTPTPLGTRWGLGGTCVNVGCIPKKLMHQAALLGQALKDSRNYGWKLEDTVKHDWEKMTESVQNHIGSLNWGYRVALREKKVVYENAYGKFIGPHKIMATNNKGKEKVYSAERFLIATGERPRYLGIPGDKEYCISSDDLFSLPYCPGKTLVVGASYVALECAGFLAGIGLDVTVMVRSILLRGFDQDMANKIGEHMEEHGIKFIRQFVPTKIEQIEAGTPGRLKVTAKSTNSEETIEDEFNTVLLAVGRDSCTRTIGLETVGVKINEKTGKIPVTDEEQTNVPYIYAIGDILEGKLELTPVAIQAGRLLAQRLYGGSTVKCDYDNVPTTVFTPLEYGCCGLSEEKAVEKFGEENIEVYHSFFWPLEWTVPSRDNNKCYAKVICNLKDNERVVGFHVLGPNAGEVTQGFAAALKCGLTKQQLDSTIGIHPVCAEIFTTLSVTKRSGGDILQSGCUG
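Rat TrxR1 (90 nM in the dispensed reagent) was pre-reduced with 400 uM NADPH for 5 min at room temperature, then incubated with compound for 15 min. After 400 uM selenite was added, NADPH fluorescence (Ex 340/Em 450 nm) was followed for 8 min.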
IDH1 R132H inh: human IDH1 R132H inhibition; IDH1-R132H enzyme, NADPH consumption, diaphorase/resazurin fluorescence; Potency, µM (top dose mostly 76.6 µM), for the others: top-dose activity change, negative = inhibition, hits mostly inhibitors; 390,000 compounds, 0.093% hits; note: potency is the fitted concentration of half-maximal effect; % is set by controls: 0 for no effect and ±100 for the full control effect; nearly all actives have a fitted effect of over 65% in size
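IDH1-R132H (0.5 ug/mL dispensed) in pH 7.5 Tris buffer was preincubated 30 min with compound, then given a substrate mix of 0.016 mM NADPH and 2 mM alpha-KG for 80 min at room temperature; remaining NADPH was read by diaphorase/resazurin fluorescence.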
TrxR1 substrate: substrates of rat thioredoxin reductase 1 | purified TrxR1 substrate turnover, NADPH consumption readout | 390,000 compounds, 0.01% hits | Potency, µM (series often up to 114 µM), inactives show at the top dose activity change, negative = substrate turnover | AID 588456; note: potency is the fitted concentration of half-maximal effect; % is set by controls: 0 for no effect and ±100 for the full control effect; nearly all actives have a fitted effect of over 50% in size
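Rat TrxR1, dispensed at 90 nM, was prereduced with 400 uM NADPH (final) for 5 min at ~22 deg C, then incubated with compound 15 min before 400 uM selenite. A first-read NADPH fluorescence drop versus no-compound background flagged substrates.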
An asterisk follows results filed as active; ? = inconclusive; · = no result given; [ ] = dose if it differs, or a comment. Unless noted, calls come from the whole dose curve; as a rule, active = well fitted curve in the direction sought with a large enough effect; inconclusive = small, poorly fitted or top-dose-only effect, or another doubt; inactive = no such curve, though single readings can be large; an effect the other way counts as inactive or inconclusive.

SMILES	IL-2 act	Giardia kill	BRCA1 expr up	rTrxR1 inhibitor	IDH1 R132H inh	TrxR1 substrate
Cc1ccc(C)c(N(C(=O)Cc2cccs2)C(C(=O)NC2CCCC2)c2ccc(C)o2)c1 (configuration not stated)	0	1	-28%	2%	-29%	3%
COc1ccc(NC(=O)c2cccnc2)c([N+](=O)[O-])c1	0	5	-49%	27%[57.1 µM]	5%	6%[57.1 µM]
O=C(COC(=O)c1cccc(O)c1)c1ccccc1	-2	2	?	7%	1%	6%
CCOc1c(Cl)cc(CNc2ccc3[nH]c(=O)[nH]c3c2)cc1OC	·	·	·	?	6%	-3%
O=C(COC(=O)c1ccc([N+](=O)[O-])o1)NCc1ccc(F)cc1	0	-13	-5%	?	-5%	-5%
O=C(Nc1nnc(C2CCCO2)s1)c1ccc(Br)cc1 (configuration not stated)	-1	-8	11µM*	14%	0%	9%
Brc1ccc(-c2noc(C3CCCCC3)n2)cc1	1	6	-4%	8%	1%	-4%
CCCN1CNc2c(c(=O)[nH]c(=S)n2CCc2cccc(C)c2C)C1	·	-10	-18%	1%	·	4%
O=C(Nc1ccc2c(c1)OCCO2)c1cccc(S(=O)(=O)N2CCOCC2)c1	-1	-27	10µM*	5%[57.1 µM]	18%	2%[57.1 µM]
Cc1cc(NC(=O)c2cc(C(C)C)on2)no1	0	22	11µM*	5%	5%	2%
O=C(Nc1ccc(Cc2ccc(NC(=O)N3CCOCC3)cc2)cc1)N1CCOCC1	-2	-11	4%	24%	7%	3%
O=C(NN=Cc1ccc(F)cc1)c1ccccc1NS(=O)(=O)c1cccs1	1	-14	21%	6%	5%	-2%
COC(=O)C(Cc1ccc(OC(=O)c2ccc(Cl)cc2)cc1)N1Cc2ccccc2C1=O (configuration not stated)	1	-13	13µM*	27%[57.1 µM]	5%	-11%
CC(C)(C)OC1NS(=O)(=O)OCC1NCOC(Cl)(Cl)Cl (configuration not stated)	-1	-2	-7%	1.8µM*	-14%	5%
COC(=O)c1ccc(/C=C(\C#N)C(=O)NC(C)c2ccccc2)cc1 (configuration not stated)	-1	3	-42%	22µM*	-10%	-17%
CCCc1nnc(NC(=O)c2cccc(OC)c2)s1	-1	-1	7.1µM*	11%	9%	-3%
Cc1ccc(NC(=O)c2nc(S(=O)(=O)Cc3ccccc3C)ncc2Cl)cc1C	-3	?	-29%	32µM*	4%	1%
CCOCc1nnc(NC(=O)c2ccc(NC(C)=O)cc2)s1	1	14	-2%	23%	4%	0%
CC(=O)C1=C(C)OC2(O)c3ccccc3C(=O)C12O (configuration not stated)	0	9	-7%	6%	-7%	-5%
COc1ccc(/C=C/c2ccc3ccccc3n2)cc1OC	·	·	-24%	-7%	·	60%
COc1ccc(/C=C/c2c(-c3ccc(OC)cc3)oc3ccccc23)cc1	-3	-10	25%	45µM*	10%	57%
COc1cc(SC)ccc1C(=O)Nc1nc2ccccc2[nH]1	-3	-99*	-102%	90%	-1%	149%
NC(=O)c1c(NC(=O)c2ccccc2)sc2c1CCN(Cc1ccccc1)C2	317*	?	17%	-8%[57.1 µM]	-7%	6%[57.1 µM]
COc1ccc(/C=N/N=C2/SCC(=O)N2Cc2ccccc2)cc1	0	13	5.6µM*	-8%[57.1 µM]	3%	2%
Cc1nc(NC(=O)COC(=O)[C@@H](NC(=O)c2ccco2)C(C)C)c(Cl)cc1Cl	1	-20	-3%	-7%	-8%	7%
SMILES	IL-2 act	Giardia kill	BRCA1 expr up	rTrxR1 inhibitor	IDH1 R132H inh	TrxR1 substrate
Cc1cc(C)c(CN2C(=O)c3ccccc3S(=O)(=O)c3ccc(C(=O)OCC4CCCO4)cc32)c(C)c1 (configuration not stated)	·	·	·	14%[57.1 µM]	27%	-3%[57.1 µM]
COc1ccc(OC)c([C@@H]2Nc3ccc(C(=O)O)cc3[C@@H]3C=CC[C@@H]32)c1	·	·	·	1%[57.1 µM]	-3%	5%[57.1 µM]
Cc1ccc(NC(=S)N2CCC(c3ccc(C)cc3)C2)cc1 (configuration not stated)	0	-10	11µM*	13%	-2%	5%
Cc1c(C(=O)c2ccc(Cl)c([N+](=O)[O-])c2)c2ccccn2c1CCC#N	-1	2	-25%	-15%[57.1 µM]	7%	-2%[57.1 µM]
CCc1ccc(NC(=O)C(C)Sc2nc(-c3ccco3)c(C#N)c(=O)[nH]2)cc1 (configuration not stated)	0	-11	-18%	18µM*	-2%	5%
Fc1ccc(-c2nnc(-c3ccc(F)cc3)o2)cc1	1	5	2.5µM*	29%	-8%	1%
O=C(Cn1ccc2cc(S(=O)(=O)N3CCCCCC3)ccc21)NCc1cccc(Cl)c1	·	·	·	-23%[57.1 µM]	18%	-7%[57.1 µM]
CC(=O)c1c(O)cc(O)cc1O	5	-9	-6%	3.5µM*	-14%	-3%
O=C(NCc1ccccn1)Nc1cccc(Cl)c1Cl	1	1	10µM*	21%	19%	1%
CCCCCCCCCCCCCCCC[n+]1ccc(/C=C/c2c[nH]c3ccccc23)cc1	·	·	·	-12%	·	4%
CC(=O)N1CCN(C(=O)c2ccc(-c3cccc(C(F)(F)F)c3)o2)CC1	-4	0	-7%	40µM*	9%	-3%
COc1cccc(NC(=O)Cn2c(=O)n(-c3ccc(C)cc3)c(=O)c3ccccc32)c1	·	·	-10%	11%	-3%	3%
O=C(CSc1nnc(C2CCCCC2)n1-c1ccccc1)NCc1ccco1	-2	-13	-1%	13µM*	-3%	13%
COc1ccc(-c2nc(CS(=O)CC(=O)NC3CCCCC3)c(C)o2)cc1OC (configuration not stated)	-4	23	0%	50µM*	0%	8%
Cc1cc(/C(N)=N/OC(=O)c2ccc(Cl)cc2)no1	3	13	7.9µM*	22%	0%	9%
CCOC(=O)Cn1c(=O)oc2cc(S(=O)(=O)N3CCN(c4ccc(F)cc4)CC3)ccc21	·	·	·	21%	10%	11%
Cc1ccc(C(=O)/C=C\C(=O)c2ccc(C)cc2)cc1	-1	-3	0%	5µM*	-1%	7%
COc1ccc(-c2cc(C(F)(F)F)nc(S(C)(=O)=O)n2)cc1	-2	-8	-80%	10µM*	21%	6%
Cc1cc(NC(=O)c2ccc(NC(=O)C(C)Oc3ccccc3)cc2)no1 (configuration not stated)	0	-6	13µM*	12%	5%	-6%
COc1ccc(NC(=O)Cn2c(SCc3ccc(C)cc3)nc3cccnc32)c(OC)c1	·	·	·	9%	16%	-5%
COc1ccc(NC(=O)Cn2c(=O)n(Cc3nc(-c4ccccc4)no3)c(=O)c3cc4c(cc32)OCO4)c(OC)c1	·	·	·	40%	2%	8%
CCOC(=O)c1cc(C)n(CC2CCC(C(=O)Nc3ccc(OC)cc3)CC2)c1C (configuration not stated)	·	·	·	25%	-5%	-4%
